Compounds without any hit were thinned out: in the full panel of roughly 83,000, 20% have a hit.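 How to read the values: 0–100, growth inhibition (40 = 60% inhibited); 0, no net growth; -100 to 0, cell death (-40 = 40% of starting cells died; -100 = all dead).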 A number with no mark means an inactive call. Active and inactive are the calls of the source. Rule for the calls: active = growth percent below 10; inactive = the rest.
Tested on: PC-3 prostate
Test: NCI-60 one-dose screen, 48 h (100 = growth as untreated, 0 = no growth, -100 = all killed)
Details: 10 µM unless noted

SMILES | growth
COCCOC(=O)C1=C(C)NC(=S)NC1c1ccc2c(c1)OCO2 (stereo unspecified) | 95.7%
O=S(=O)(Nc1ccc(F)c(Cl)c1)c1ccc(-c2cnc(C3CC3)o2)cc1 | 24.9%
NCCN1CCN(c2nccc(-c3ccc4ccccc4c3)n2)CC1 | 45.6%
CCN(CC)Cc1cc(Nc2c3ccc(Cl)cc3nc3c(C)cccc23)ccc1O | -48.9% (active)
N#Cc1ccc(NC(=O)Nc2ccc(Cc3ccc(NC(=O)Nc4ccc(C#N)cc4)cc3)cc2)cc1 | 23.3%
CCCCNc1ccc2c3c1cccc3c(=O)n1c3ccccc3nc21 | 85.5%
O=C1O[C@H]([C@H](O)CO)C(O)=C1O | 96%
CCC(=O)OCc1cccc(OC)c1 | 86.5%
Cc1ccc2cnc(N)c(C#Cc3cncc(C(=O)Nc4ccc(CN5CCN(C)CC5)c(C(F)(F)F)c4)c3)c2c1 | -71% (active)
CC#Cc1nc2ccccc2c(=O)[nH]1 | 61.4%
COc1cc2c(cc1O)CCc1cc(O)cc(OC)c1-2 | 93.6%
CCCCCCCCCCCCS(=O)CC(C)O (stereo unspecified) | 99.3%
CCN(CC)CCCNc1cccc2c(SCc3ccccc3)ccnc12 | 17.7%
COc1ccc(/C=C2\N=C3Sc4cc(Cl)ccc4C(=O)N3C2=O)cc1 | 85.5%
O=C1C(Cl)=C(Cl)C(=O)c2c1nc1n2CCCC1 | 88.5%
CN1CCN(Cc2ccc(NC(=O)c3cncc(C#Cc4c(N)ncc5ccc(C#N)cc45)c3)cc2C(F)(F)F)CC1 | -52.1% (active)
Nc1nc(SCc2ccccc2)c2ncn(C3CCCC3)c2n1 | 83.2%
COc1cc(NC(N)=NCC(C)(C)COc2ccc(C(F)(F)F)cc2)cnc1C#N | 49.3%
CCCCCCCCCCCCCCCC(=O)OCC1OC(n2cnc3c(=S)nc(N)[nH]c32)C(OC(=O)CCCCCCCCCCCCCCC)C1OC(=O)CCCCCCCCCCCCCCC (stereo unspecified) | 78.8%

SMILES | growth
O=[N+]([O-])c1cccc(-c2nc3sccn3c2-c2ccnc(NCCCNS(=O)(=O)c3ccc(Br)cc3)n2)c1 | 24.5%
COc1ccc(-c2nc(Nc3cc(C)[nH]n3)c3ccccc3n2)cc1 | 57.2%
O=C1Nc2c(ccc(Cl)c2Cl)/C1=C/c1cc(Br)c(O)c(Br)c1 | 59.4%
Nc1nc2ccc(-c3nc4ccc5[nH]ncc5c4c4c3CCC4)cc2s1 | 23.1%
CC[C@@H](C)OC(=O)c1nn(C(C)=O)c2ccccc12 | 103%
CCN(CC)c1ccc(/C=C/C2=[N+](C)c3ccccc3C2(C)C)cc1 | 5.82% (active)
CCCCCCCCCCCCCCCC[N+]1(CC)CCCC1 | -77.6% (active)
COc1cc(OC)c(/C=C/c2cc[n+](C)c3ccccc23)c(OC)c1 | 16.5%
CC[C@H](Nc1nc(N)nc(C)c1C#N)c1nc2cccc(NCc3ccc(C(=O)NO)cc3)c2c(=O)n1-c1ccccc1 | 5.79% (active)
O=C(CN1CCOCC1)Nc1ccc(Cn2nnc3c2C(=O)c2nnn(Cc4ccc(NC(=O)CN5CCOCC5)cc4)c2C3=O)cc1 | 5.89% (active)
COc1ccc2[nH]c(=O)c(/C=C/C(=O)c3ccc(Nc4nccc(-c5ccc6ccccc6c5)n4)cc3)cc2c1 | 98.2%
OC(c1cccc(C(F)(F)F)c1)c1cnccc1NC1CCCCCC1 (stereo unspecified) | 22.4%
CNC(=O)c1cc(Oc2ccc3nc(NC(=O)Nc4ccc(CN5CCOCC5)c(C(F)(F)F)c4)sc3c2)ccn1 | 8.35% (active)
O=c1c2cccc3c(Nc4ccccn4)ccc(c32)c2nc3ccccc3n12 | 64%
CC(C)[C@@H]1CC[C@]2(C(=O)NCCCCN=C(N)N)CC[C@]3(C)[C@H](CC[C@@H]4[C@@]5(C)CCC(=O)C(C)(C)[C@@H]5CC[C@]43C)[C@@H]12 | 46.6%
Cc1ccc2c(c1)n([O-])c1cc(Cl)ccc1[n+]2=O | 93.6%
CC(C)(C)n1cc(-c2ccnc(NCCCNS(=O)(=O)c3cccc4ccccc34)c2)c(-c2cccc(O)c2)n1 | 21.1%
COc1ccc(-c2cc(=O)[nH]c3c(OC)c4ccccc4c(OC)c23)cc1 | 14.8%

Tested on: SK-MEL-5 melanoma
Test: as above
Details: 10 µM unless noted

SMILES | growth
COCCOC(=O)C1=C(C)NC(=S)NC1c1ccc2c(c1)OCO2 (stereo unspecified) | 97.6%
O=S(=O)(Nc1ccc(F)c(Cl)c1)c1ccc(-c2cnc(C3CC3)o2)cc1 | 6.59% (active)
NCCN1CCN(c2nccc(-c3ccc4ccccc4c3)n2)CC1 | 54.9%
CCN(CC)Cc1cc(Nc2c3ccc(Cl)cc3nc3c(C)cccc23)ccc1O | -96.5% (active)
N#Cc1ccc(NC(=O)Nc2ccc(Cc3ccc(NC(=O)Nc4ccc(C#N)cc4)cc3)cc2)cc1 | 10.5%
CCCCNc1ccc2c3c1cccc3c(=O)n1c3ccccc3nc21 | 75.5%
CCC(=O)OCc1cccc(OC)c1 | 104%
CC#Cc1nc2ccccc2c(=O)[nH]1 | -10% (active)
COc1cc2c(cc1O)CCc1cc(O)cc(OC)c1-2 | 98.5%
CCCCCCCCCCCCS(=O)CC(C)O (stereo unspecified) | 103%
CCN(CC)CCCNc1cccc2c(SCc3ccccc3)ccnc12 | 85.4%
COc1ccc(/C=C2\N=C3Sc4cc(Cl)ccc4C(=O)N3C2=O)cc1 | 99.8%
Nc1nc(SCc2ccccc2)c2ncn(C3CCCC3)c2n1 | 94%
CCCCCCCCCCCCCCCC(=O)OCC1OC(n2cnc3c(=S)nc(N)[nH]c32)C(OC(=O)CCCCCCCCCCCCCCC)C1OC(=O)CCCCCCCCCCCCCCC (stereo unspecified) | 96.7%
O=[N+]([O-])c1cccc(-c2nc3sccn3c2-c2ccnc(NCCCNS(=O)(=O)c3ccc(Br)cc3)n2)c1 | -15.6% (active)
COc1ccc(-c2nc(Nc3cc(C)[nH]n3)c3ccccc3n2)cc1 | 69%
O=C1Nc2c(ccc(Cl)c2Cl)/C1=C/c1cc(Br)c(O)c(Br)c1 | 23.2%
Nc1nc2ccc(-c3nc4ccc5[nH]ncc5c4c4c3CCC4)cc2s1 | 1.24% (active)
Cc1cc(Cl)ccc1Nc1nc(C(F)(F)F)ccc1C(=O)N/N=C/c1ccc(F)cc1 | 5.06% (active)
COc1ccc(C(=O)COc2ccc(/C=C3\Oc4ccc(Cl)cc4C3=O)cc2)cc1 | 78.8%
CCN(CC)c1ccc(/C=C/C2=[N+](C)c3ccccc3C2(C)C)cc1 | -71.3% (active)
CCCCCCCCCCCCCCCC[N+]1(CC)CCCC1 | -83.6% (active)
COc1cc(OC)c(/C=C/c2cc[n+](C)c3ccccc23)c(OC)c1 | -47.2% (active)
CC[C@H](Nc1nc(N)nc(C)c1C#N)c1nc2cccc(NCc3ccc(C(=O)NO)cc3)c2c(=O)n1-c1ccccc1 | -13.2% (active)
COc1ccc2[nH]c(=O)c(/C=C/C(=O)c3ccc(Nc4nccc(-c5ccc6ccccc6c5)n4)cc3)cc2c1 | 101%
OC(c1cccc(C(F)(F)F)c1)c1cnccc1NC1CCCCCC1 (stereo unspecified) | -68.2% (active)
CNC(=O)c1cc(Oc2ccc3nc(NC(=O)Nc4ccc(CN5CCOCC5)c(C(F)(F)F)c4)sc3c2)ccn1 | -55.4% (active)
O=c1c2cccc3c(Nc4ccccn4)ccc(c32)c2nc3ccccc3n12 | 51.8%
Cc1ccc2c(c1)n([O-])c1cc(Cl)ccc1[n+]2=O | 107%

Source: PubChem BioAssay (NCI)
